From PubChem BioAssay (NCATS)
Results filed as inconclusive are left out. The source made the active and inactive calls. The call rests on the fitted dose curve; in most records, active means well fitted cell-killing curve with a large enough effect; inconclusive means small, poorly fitted or top-dose-only effect, or effect the other way; inactive means no such curve, though single readings can be large or run the other way.

Assays:
[1] = Quantitative High-Throughput drug screen in 47 multiple myeloma cell lines against the NCATS MIPE library collection: MM1R_ATCC cell viability assay (AID 1918981); further: nearly all actives have a fitted effect of over 35% in size; further: potency means the concentration at half of the fitted maximal effect
In short: (§1)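 qHTS format: cells plated (500/well), pin-dosed with MIPE 4.0 compounds, kept 48 h at 37 °C. Readout was CellTiter-Glo luminescence, median RLU.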

[2] = Quantitative High-Throughput drug screen in 47 multiple myeloma cell lines against the NCATS MIPE library collection: LP1_DSMZ cell viability assay (AID 1918982); further: nearly all actives have a fitted effect of over 35% in size; further: potency means the concentration at half of the fitted maximal effect
In short: as §1

[3] = Quantitative High-Throughput drug screen in 47 multiple myeloma cell lines against the NCATS MIPE library collection: KMS28PE_JCRB cell viability assay (AID 1918983); further: nearly all actives have a fitted effect of over 35% in size; further: potency means the concentration at half of the fitted maximal effect
In short: as §1

[4] = Quantitative High-Throughput drug screen in 47 multiple myeloma cell lines against the NCATS MIPE library collection: L363_DSMZ cell viability assay (AID 1918984); further: nearly all actives have a fitted effect of over 40% in size; further: potency means the concentration at half of the fitted maximal effect
In short: as §1

[5] = Quantitative High-Throughput drug screen in 47 multiple myeloma cell lines against the NCATS MIPE library collection: OCIMY7_PLB cell viability assay (AID 1918987); settings: OCI-MY7 myeloma viability, CellTiter-Glo ATP, 48 h; viability (% of DMSO): at 45.8 µM (top of the series); further: nearly all actives have a fitted effect of over 65% in size; further: potency means the concentration at half of the fitted maximal effect
In short: as §1

[6] = Quantitative High-Throughput drug screen in 47 multiple myeloma cell lines against the NCATS MIPE library collection: OPM1_PLB cell viability assay (AID 1918989); further: nearly all actives have a fitted effect of over 40% in size; further: potency means the concentration at half of the fitted maximal effect
In short: as §1

[7] = Quantitative High-Throughput drug screen in 47 multiple myeloma cell lines against the NCATS MIPE library collection: SKMM1_PLB cell viability assay (AID 1919863); settings: SKMM1 myeloma viability, CellTiter-Glo ATP, 48 h; viability: stronger effect = lower value; further: potency means the concentration at half of the fitted maximal effect; nearly all actives have a fitted effect of over 35% in size
In short: as §1

[8] = Quantitative High-Throughput drug screen in 47 multiple myeloma cell lines against the NCATS MIPE library collection: XG6_PLB cell viability assay (AID 1919865); further: nearly all actives have a fitted effect of over 40% in size; further: potency means the concentration at half of the fitted maximal effect
In short: as §1

[9] = Quantitative High-Throughput drug screen in 47 multiple myeloma cell lines against the NCATS MIPE library collection: XG1_PLB cell viability assay (AID 1919866); further: nearly all actives have a fitted effect of over 35% in size; further: potency means the concentration at half of the fitted maximal effect
In short: as §1

[10] = Quantitative High-Throughput drug screen in 47 multiple myeloma cell lines against the NCATS MIPE library collection: VP6_DJ cell viability assay (AID 1919867); further: nearly all actives have a fitted effect of over 40% in size; further: potency means the concentration at half of the fitted maximal effect
In short: as §1

[11] = Quantitative High-Throughput drug screen in 47 multiple myeloma cell lines against the NCATS MIPE library collection: UTMC2_PLB cell viability assay (AID 1919868); settings: CellTiter-Glo ATP luminescence, 48 h; viability (% of DMSO control): at 45.8 µM (top of the series); further: nearly all actives have a fitted effect of over 55% in size; further: potency means the concentration at half of the fitted maximal effect
In short: as §1

[12] = Quantitative High-Throughput drug screen in 47 multiple myeloma cell lines against the NCATS MIPE library collection: PE2_PLB cell viability assay (AID 1919869); further: nearly all actives have a fitted effect of over 35% in size; further: potency means the concentration at half of the fitted maximal effect
In short: as §1

[13] = Quantitative High-Throughput drug screen in 47 multiple myeloma cell lines against the NCATS MIPE library collection: PCM6_Riken cell viability assay (AID 1919870); further: nearly all actives have a fitted effect of over 30% in size; further: potency means the concentration at half of the fitted maximal effect
In short: as §1

[14] = Quantitative High-Throughput drug screen in 47 multiple myeloma cell lines against the NCATS MIPE library collection: RPMI8226_ATCC cell viability assay (AID 1919871); further: nearly all actives have a fitted effect of over 30% in size; further: potency means the concentration at half of the fitted maximal effect
In short: as §1

[15] = Quantitative High-Throughput drug screen in 47 multiple myeloma cell lines against the NCATS MIPE library collection: OPM2_DSMZ cell viability assay (AID 1919872); further: nearly all actives have a fitted effect of over 30% in size; further: potency means the concentration at half of the fitted maximal effect
In short: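 We plated 500 myeloma cells per well, pinned in MIPE 4.0 compounds, and incubated for 48 hours at 37C. ATP was then quantified with CellTiter-Glo, with DMSO and media-only wells defining 100% and 0%.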

[16] = Quantitative High-Throughput drug screen in 47 multiple myeloma cell lines against the NCATS MIPE library collection: KMS11_JCRBsus cell viability assay (AID 1919873); further: nearly all actives have a fitted effect of over 50% in size; further: potency means the concentration at half of the fitted maximal effect
In short: as §1

[17] = Quantitative High-Throughput drug screen in 47 multiple myeloma cell lines against the NCATS MIPE library collection: KMS28BM_JCRB cell viability assay (AID 1919874); further: nearly all actives have a fitted effect of over 35% in size; further: potency means the concentration at half of the fitted maximal effect
In short: as §1

[18] = Quantitative High-Throughput drug screen in 47 multiple myeloma cell lines against the NCATS MIPE library collection: OCIMY5_PLB cell viability assay (AID 1918988); further: nearly all actives have a fitted effect of over 65% in size; further: potency means the concentration at half of the fitted maximal effect
In short: as §1

[19] = Quantitative High-Throughput drug screen in 47 multiple myeloma cell lines against the NCATS MIPE library collection: U266_ATCC cell viability assay (AID 1919864); further: nearly all actives have a fitted effect of over 35% in size
In short: as §1

Measured: Potency

COc1cc2c(Nc3ccc(Cl)c(Cl)c3F)ncnc2cc1OCC1C[C@@H]2CN(C)C[C@H]2C1
active: [1] 16.6 µM | [2] 18.7 µM | [3] 16.6 µM | [4] 1.66 µM | [5] 0.209 µM | [6] 3.32 µM | [7] 5.9 µM | [8] 1.05 µM | [9] 2.35 µM | [10] 2.64 µM | [11] 2.35 µM | [12] 1.87 µM | [13] 1.32 µM | [14] 8.33 µM | [15] 20.9 µM | [16] 5.9 µM | [17] 8.33 µM

C[N+]1(C)[C@@H]2C[C@@H](OC(=O)C(O)(c3cccs3)c3cccs3)C[C@H]1[C@@H]1O[C@@H]12
not listed: [5] | [7] | [10]
inactive: all other assays above

CCN(C(=O)c1c(O)c2c(Cl)cccc2n(C)c1=O)c1ccccc1
not listed: [7] | [10] | [11] | [15]
inactive: all other assays above

COC(=O)[C@@H]1[C@H]2C[C@@H]3c4[nH]c5ccccc5c4CCN3C[C@@H]2CC[C@@H]1O
not listed: [7] | [15] | [17] | [18] | [19]
inactive: all other assays above

O=C1NC(=O)[C@@H](c2cn3c4c(cccc24)CCC3)[C@H]1c1c[nH]c2ccccc12
active: [1] 14.8 µM | [2] 1.05 µM | [3] 0.833 µM | [4] 0.118 µM | [5] 0.0372 µM | [18] 0.132 µM | [6] 2.09 µM | [7] 0.132 µM | [10] 0.526 µM | [11] 0.332 µM | [12] 1.87 µM | [13] 5.9 µM | [14] 16.6 µM | [15] 1.32 µM | [16] 0.118 µM

CC[C@H]1OC(=O)[C@H](C)[C@@H](O[C@H]2C[C@@](C)(OC)[C@@H](O)[C@H](C)O2)[C@H](C)[C@@H](O[C@@H]2O[C@H](C)C[C@H](N(C)C)[C@@H]2O)[C@](C)(OC)C[C@@H](C)C(=O)[C@H](C)[C@@H](O)[C@]1(C)O
active: [7] 0.105 µM
not listed: [9] | [11] | [16] | [17] | [18] | [19]
inactive: all other assays above

CC(C)(N)c1ccc(-c2nc3ccccc3nc2-c2ccccc2)cc1
active: [1] 26.4 µM | [2] 18.7 µM | [3] 18.7 µM | [4] 3.32 µM | [5] 7.43 µM | [18] 23.5 µM | [6] 5.9 µM | [8] 5.9 µM | [9] 7.43 µM | [10] 7.43 µM | [12] 10.5 µM | [13] 10.5 µM | [16] 18.7 µM | [17] 26.4 µM
